Source: article PMC4336329 (PLoS ONE, 2015)
The campaign covered roughly 310,000 compounds. About 14,000 (4.5%) showed an effect of 50% or more. The effect is printed as a negative number. The full list was thinned out, with strong results kept by preference.

Each molecule was assayed against human ether-à-go-go-related gene (hERG) potassium channel (human, UniProt Q12809) (assay: primary screen, population patch clamp on CHO cells stably expressing hERG; higher = less effect of the substance).
human ether-à-go-go-related gene (hERG) potassium channel, sequence (Q12809 whole entry, looked up): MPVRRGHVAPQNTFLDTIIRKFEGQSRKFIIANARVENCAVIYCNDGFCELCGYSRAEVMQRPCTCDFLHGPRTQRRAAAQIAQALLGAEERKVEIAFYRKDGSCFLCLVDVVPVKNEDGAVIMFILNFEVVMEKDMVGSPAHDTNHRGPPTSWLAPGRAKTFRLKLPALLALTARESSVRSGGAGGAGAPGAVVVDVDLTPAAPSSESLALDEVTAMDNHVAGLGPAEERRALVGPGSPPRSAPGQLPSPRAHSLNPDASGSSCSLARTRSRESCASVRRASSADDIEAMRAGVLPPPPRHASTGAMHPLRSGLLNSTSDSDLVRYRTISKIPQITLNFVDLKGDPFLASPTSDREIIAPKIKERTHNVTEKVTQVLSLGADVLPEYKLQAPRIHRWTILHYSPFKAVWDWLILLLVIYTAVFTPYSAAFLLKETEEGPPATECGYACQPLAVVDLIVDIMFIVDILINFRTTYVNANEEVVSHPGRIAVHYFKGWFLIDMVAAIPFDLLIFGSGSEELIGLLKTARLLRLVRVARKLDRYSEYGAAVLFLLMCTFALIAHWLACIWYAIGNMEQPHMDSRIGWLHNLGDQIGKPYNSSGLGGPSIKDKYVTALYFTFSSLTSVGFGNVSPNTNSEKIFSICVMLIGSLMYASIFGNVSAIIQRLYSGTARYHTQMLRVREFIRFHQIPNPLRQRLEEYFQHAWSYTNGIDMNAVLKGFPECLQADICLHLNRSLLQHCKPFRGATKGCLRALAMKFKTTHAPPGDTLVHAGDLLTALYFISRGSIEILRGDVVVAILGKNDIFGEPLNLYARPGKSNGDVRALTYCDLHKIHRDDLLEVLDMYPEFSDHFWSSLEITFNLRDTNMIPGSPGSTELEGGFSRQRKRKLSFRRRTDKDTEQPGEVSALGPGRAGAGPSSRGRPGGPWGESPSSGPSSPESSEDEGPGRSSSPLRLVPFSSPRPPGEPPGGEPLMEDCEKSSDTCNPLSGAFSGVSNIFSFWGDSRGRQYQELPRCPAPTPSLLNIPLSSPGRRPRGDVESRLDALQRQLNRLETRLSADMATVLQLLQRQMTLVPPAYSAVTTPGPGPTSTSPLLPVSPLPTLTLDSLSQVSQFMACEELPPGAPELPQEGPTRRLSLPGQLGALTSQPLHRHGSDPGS
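Further: peak tail current of the secondary pulse compared with the same well before compound.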

SMILES | hERG current change (%, negative = inhibition) at 10uM [%]
CCN(CC)CCN(C(=O)c1ccc(S(=O)(=O)N2CCCCC2)cc1)c1nc2cc3c(cc2s1)OCO3.Cl | -37.6
COc1ccc(CCN(C)CCCC(C#N)(c2cc(OC)c(OC)c(OC)c2)C(C)C)cc1OC.Cl (stereo not shown) | -64.1
CC1Cc2ccccc2N1C(=O)CSc1nc2c(c(=O)n(C)c(=O)n2C)n1Cc1ccccc1 (stereo not shown) | -33.7
O=C(NCc1ccccn1)C1CCN(S(=O)(=O)c2cccs2)CC1 | -15.8
CC(=O)N1CC(C)Sc2ccc(S(=O)(=O)NCCc3cccc(C)c3)cc21 (stereo not shown) | 0.141
CSc1ccccc1C(=O)NC1CCCN(Cc2ccccc2F)C1 (stereo not shown) | -11.5
CCC(c1nc2ccccc2c(=O)n1CCCn1ccnc1)N1C(=O)c2ccccc2C1=O (stereo not shown) | -38.8
CCc1noc(C)c1C(=O)OC(C)C(=O)NCc1ccc(OC)cc1 (stereo not shown) | -15.3
CN(C)S(=O)(=O)N1CCC(CO)(Cc2cccc(C(F)(F)F)c2)CC1 | -4.25
O=C(O)c1ccc(S(=O)(=O)c2ccccc2)cc1 | 11.5
O=C(OCc1ccc([N+](=O)[O-])cc1)c1ccccn1 | -28.2
Cc1ccc2cc(CN(Cc3ccco3)S(=O)(=O)c3c(C)ccc4nsnc34)c(=O)[nH]c2c1 | 2.82
CCc1ccc(-c2nc(CN3CCC(C(=O)N4CCN(c5ccccn5)CC4)CC3)c(C)o2)cc1 | -68.5
Cc1cc(C)c(C(=O)C(C)OC(=O)Cn2cnc3c2c(=O)n(C)c(=O)n3C)cc1C (stereo not shown) | -17.6
CCn1c(SCC(=O)Nc2nc(-c3ccccc3)cs2)nnc1-c1ccccc1 | -66.6
CN1CCc2c(sc(NC(=O)CS(=O)(=O)c3ccccc3)c2C(N)=O)C1.Cl | -23.4
COC(=O)COc1ccc2c(=O)c(Oc3ccccc3Br)coc2c1 | 14
CC(C)C(=O)Nc1cccc(NC(=O)c2cc3ccccc3o2)c1 | -22
COc1ccc(-c2cc(C3CCN(Cc4cccc(C(F)(F)F)c4)CC3)[nH]n2)cc1 | -55.2
COc1ccc(/C(N)=N/O)cc1O | 5.51
CN(C(=O)CSc1ncc(C(F)(F)F)cc1Cl)c1c(N)n(Cc2ccccc2)c(=O)[nH]c1=O | 8.25
CCCc1nc(N)nc2c1C(=O)CC(C)(C)C2 | -4.47
S=C(NCc1ccccn1)Nc1ccccc1 | 16.3

SMILES | hERG current change (%, negative = inhibition) at 10uM [%]
NS(=O)(=O)c1ccc(CNC(=O)CCC2CCCCC2)cc1 | -2.5
CCC(C)[C@H](NC(=O)OC(C)(C)C)C(=O)N/N=C/c1ccc2cc(OC)ccc2n1 (stereo partly shown) | -13.7
CCCSc1nc2c(c(=O)n(C)c(=O)n2C)n1Cc1ccc(C)cc1 | -3.8
N#CCCn1cc(C(=O)Nc2ccc(C(=O)O)cc2)c(-c2ccc([N+](=O)[O-])cc2)n1 | 23.2
CC[C@H](C)C(N)c1cn([C@@H](CC(N)=O)C(=O)N2CCNCC2)nn1 (stereo partly shown) | -10.5
CCCNC(=O)Cn1sc2nc(C)cc(C)c2c1=O | -6.1
CCC1CCC2(CC1)NC(CO)(CO)CO2 (stereo not shown) | 8.52
CC(=O)c1c(O)cc(C)n(Nc2nc(C)cc(C)n2)c1=O | 1.83
Cc1ccc(NC(=S)N2CCn3cccc3C2c2cccnc2)cc1 (stereo not shown) | -37.3
CCN(CC)C(=O)c1cc2c(=O)c3cc(F)ccc3oc2nc1C | -10.8
O=C(O)/C(=C\c1cccs1)c1ccccc1 | 0.00478
Cc1cc(C)cc(NC(=O)CCn2ccnc2)c1 | 3.41
Cc1cc(NCCCN2CCOCC2)n2c(nc3ccccc32)c1C#N | -23.3
COC(=O)C(C)Sc1nc2c(c(=O)n1-c1ccccc1)SCC2 (stereo not shown) | -6.49
COc1ccccc1N(CC(=O)NCCSCc1ccc(Cl)cc1)S(C)(=O)=O | -0.283
O=C(CN1CCC(n2nnc3cc(F)ccc32)CC1)N1CCCc2ccccc21 | -64.2
CC(C)C[C@H](NC(=O)c1nc[nH]c1C(=O)NCc1ccccc1)C(=O)OCc1ccccc1 | -7.88
Cc1cc(-c2cccs2)c2c(n1)sc1c(=O)[nH]c(=O)[nH]c12 | 5.3
CCOc1ccccc1-c1nc(CN2CCC(C(=O)N3CCOCC3)CC2)c(C)o1 | -5.13
CC1=CC(C)C2(COC(=O)Nc3ccccc3)COC(C)C1C2C (stereo not shown) | -3.03
CCN1CCN(c2ccc(S(=O)(=O)N3CCCCC3)cc2NC(=O)c2ccc(F)cc2)CC1 | -56.5
CCCc1ccc(Oc2c(-c3ccc(O)c(C)c3O)n[nH]c2C)cc1 | -13.2
COc1ccc(N(CC(=O)Nc2cccc(C(C)=O)c2)S(C)(=O)=O)cc1OC | -10.5

SMILES | hERG current change (%, negative = inhibition) at 10uM [%]
CC(C)CC(=O)N1CCN(Cc2ccccc2[N+](=O)[O-])CC1.O=C(O)C(=O)O | -7.35
Cc1nc2ccc(S(=O)(=O)N(C)CC(=O)N3CCc4ccccc4C3)cc2s1 | -53.2
CNC(=O)[C@@]1(Cc2ccccc2)C=C[C@@H](C)N1C(C)=O | 5.07
COC(=O)C1=C(c2ccc(OC(F)(F)F)cc2)C[C@@H]2CC[C@H]1N2C(=O)N1CCCCC1 | -56.3
N#Cc1c(-c2ccco2)cc(C2CC2)nc1SCC(=O)c1ccccc1 | 17.4
CCOC(=O)C1CCCN(C2=NC(=O)/C(=C/c3ccc(OC)c(OC)c3)S2)C1 (stereo not shown) | -22.8
Cc1csc(NC(=O)CSc2nnc(-c3ccccn3)n2-c2ccc(C)c(C)c2)n1 | -78.5
CC(NC(=O)c1ccc(OC2CCN(Cc3ccccn3)CC2)cc1)c1ccccc1 (stereo not shown) | -20.3
O=c1c2ccccc2nc(/C=C/c2ccc(Br)cc2)n1CCO | 2.81
COc1ccc(S(=O)(=O)N2CCCCCC2)cc1C(=O)NCc1cccs1 | -68.3
CC(/C=N/NC(=O)c1c(Br)cnn1C)=C\c1ccccc1 | -13
C=CCOCCN(CCOCC=C)C1=NS(=O)(=O)c2ccccc21 | 12.5
Cc1ccc(NC(=O)Cc2c[nH]c3ccccc23)cc1S(=O)(=O)N1CCCCCC1 | 14.1
COc1ccc(C(=O)N/C(=C\c2ccccc2)C(=O)N2CCOCC2)cc1 | -8.27
O=C(NCc1cccnc1)C1CCCN(S(=O)(=O)c2ccc(Cl)cc2)C1 (stereo not shown) | -26.9
O=C(COc1ccc2ccccc2c1Br)Nn1cnnc1 | -1.78
CCCCCCn1cc(C(=O)O)c(=O)c2ccccc21 | -75.8
COC(=O)c1ccc(-n2cc(-c3ccc(OC)cc3)[nH]c2=S)cc1 | 33.1
O=c1oc2ccccc2c(O)c1CN1CCCCC1 | 13.9
COc1ccc2c(c1)C(=O)[C@H](O)[C@@H](c1ccc(OC)c(Br)c1)O2 | 12.9
CCCCCCN1C2=NCCCN2c2ccccc21.Cl | -78.3
CCOc1ccc(C(=O)C2CCN(C(=O)c3ccccc3C(=O)O)CC2)cc1 | -5.42
CCN1CCN(c2nn3c(=O)c4ccccc4nc3c3ccccc23)CC1 | -72.7

SMILES | hERG current change (%, negative = inhibition) at 10uM [%]
Cn1c(COc2ccccc2O)[n+](C)c2ccccc21.[Br-] | 15.8
OC(CNC1Cc2ccccc2C1)COc1ccc(F)cc1 (stereo not shown) | -49.1
Cc1[nH]c(=O)[nH]c1C(=O)CCCCC(=O)O | -57.7
O=S(=O)(NC1CCCCC1)c1ccc(N2CCOCC2)nc1 | -2.81
COc1ccc(/C=C(\NC(=O)c2ccc(C)cc2)C(=O)NCC2CCCO2)cc1 (stereo not shown) | -8.44
CC12CCC(CC1=O)C2(C)C (stereo not shown) | 8.29
Cn1nc(C(=O)OCc2ccc(F)cc2)c2ccccc2c1=O | 3.57
COCCCn1cc(C(=O)c2cc(OC)ccc2OCC(=O)N2CCCCC2C)cc(C#N)c1=O (stereo not shown) | -22.9
O=C([C@H](O)c1ccccc1)N1CCC[C@H]1CO | 8.33
Nc1c(C(=O)Nc2ccccc2F)sc2nc(-c3cccnc3)ccc12 | 20.9
Cc1nc(Nc2nc3c(c(=O)[nH]2)CCC3)nc2ccccc12 | -10.2
CCN(CC)CCNc1nc(-c2ccc(OC(F)F)cc2)c(C)s1 | -77.8
Br.COc1ccccc1NS(=O)(=O)c1cc(N2Cc3ccccc3C2=N)ccc1N1CCOCC1 | -73.3
CCOC(=O)c1cnn(-c2sc(C(=O)OCC)c(C)c2C(=O)OCC)c1N | 16.4
CC(=O)Nc1ccc(NC(=O)c2cc(-n3cnnc3)ccc2Cl)cc1 | 15.7
CCOc1cc(N2CCOCC2)c(OCC)cc1NC(=O)c1oc2ccccc2c1C | 18.6
COc1cccc(C(=O)NC(=S)Nc2ccc3[nH]c(=O)[nH]c3c2)c1 | -70.3
COCC(C)OC(=O)c1c(N)n(CC(C)C)c2nc3ccccc3nc12 (stereo not shown) | -67.8
COc1ccc(C(=O)OCC[N+]2(C)CCOCC2)cc1.[I-] | 13.6
N#CCCn1cc(C(=O)Nc2ccccc2Br)c(-c2ccc([N+](=O)[O-])cc2)n1 | -46.9
O=C(c1cccc(-c2ccccc2F)c1)N1CC[C@@H](N2CCC(O)CC2)[C@H](O)C1 | -17.7
CCC(Oc1ccccc1)C(=O)N(Cc1ccccc1)c1ccccn1 (stereo not shown) | -6.96
